Screens (PubChem BioAssay)
Rows were chosen to be rich in hits. Some 9.2% of all compounds tested hit in one or more screens of this group.
ELG1 genotox: genotoxicity induction in ELG1-luciferase HEK293T cells. HEK293T ELG1-luciferase reporter, luminescence, 16 h. Potency, µM (series often up to 46 µM), without a hit: at the top dose activity change, positive = activation, most hits filed as activators. 330,000 compounds, 1.3% hits. AID 504466; note: % of control where 0% means no effect; nearly all actives have a fitted effect of over 60% in size
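Genotoxicity was scored as increased ELG1-luciferase reporter signal, measured by ONE-Glo luminescence (30 min, room temperature). Compound or vehicle exposure of the HEK293T reporter cells lasted 16 hr at 37°C.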
FLuc modulator: firefly luciferase modulation, counter-screen for miR-21 project | P08659 | purified FLuc, Km substrates, luminescence inhibition | Potency, µM (doses to about 57.5 µM), inactives show at the top dose activity change, negative = inhibition, most hits filed as inhibitors | 360,000 compounds, 6.9% hits | AID 588342;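 note: plate controls were vehicle for no effect and reference inhibitor for full effect; nearly all actives have a fitted effect of over 55% in size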
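Purified P. pyralis luciferase, 10 nM final, with Km-level 10 uM D-luciferin and 10 uM ATP in 50 mM Tris acetate pH 7.5, 10 mM Mg acetate, 0.01% Tween-20, 0.05% BSA; 6-point qHTS titration about 60 µM downward; luminescence read.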
Rab9 promoter act: Rab9 promoter activation; 320,000 compounds, 2.8% hits; Huh7 Rab9 promoter-luciferase reporter, luminescence, 24 h; AID 485297; Potency, µM (highest dose often 9.22 µM), without a hit: at the top dose activation, negative = inhibition, hits mostly activators; note: % of control where 0% means no effect; nearly all actives have a fitted effect of over 60% in size
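Luminescence read-out: Huh7 cells stably expressing Rab9-luciferase, treated 24 h with compound at 37 °C, then lysed with luciferase reagent for 10 min at ambient before reading.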
SMN2 splice up: enhancers of SMN2 splice variant expression; HEK293 SMN2-luciferase splicing reporter, luminescence, 30-36 h; Potency, µM (series often up to 46.1 µM), for inactives: at the highest dose activity change, positive = activation, usual class: activators; 210,000 compounds, 2.8% hits; AID 1458; note: % of control where 0% means no effect; nearly all actives have a fitted effect of over 55% in size
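qHTS luciferase splicing reporter: luminescence rises when SMN2 exon 7 is included in transfected HEK293 cells. Compound exposure lasted 30-36 h at 37C, with 4.5 mM final sodium butyrate as control, followed by a ONE-Glo read.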
NPC1 prom act: activators of NPC1 promoter; 320,000 compounds, 2.4% hits; Huh7 NPC1 promoter luciferase reporter, 24 h; Potency, µM (top dose mostly 9.22 µM), for the others: at the highest dose activation, actives largely listed as activators; AID 485313; note: % of control where 0% means no effect; nearly all actives have a fitted effect of over 60% in size
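Stably transfected Huh7 (NPC1 promoter→luciferase), 1500 cells/well in Opti-MEM + 10% FBS, 2 h settle, then compound 24 h at 37 °C. Luminescence after 10 min with Amplite reagent.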
ELG1 repair inh: inhibitors of ELG1-dependent DNA repair in HEK293T cells; HEK293T ELG1-luciferase reporter, luminescence, 16 h; DNA damage induced by 5-fluorouridine; Potency, µM (doses to about 46.1 µM), for the others: top-dose activity change, negative = inhibition, actives largely listed as inhibitors; 330,000 compounds, 2.3% hits; note: % is set by controls: 0 for no effect and ±100 for the full control effect; nearly all actives have a fitted effect of over 55% in size
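In this reporter screen, reduction of luminescence relative to DMSO vehicle indicated activity. Compounds and 5-fluorouridine were added together to 2,000 cells per well, incubated for 16 hr at 37 °C, then developed with ONE-Glo.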
ELG1 FLuc counter: luciferase inhibition in cell-free luciferin readout for ELG1 hits. shares compounds with ELG1 repair inh. cell-free firefly luciferase luminescence counter-screen, ViewLux. Potency, µM (doses to about 46.1 µM), inactives show top-dose activity change, negative = inhibition, actives largely listed as inhibitors. 350 compounds, 3% hits; note: % is set by controls: 0 for no effect and ±100 for the full control effect
ELG1-Luc inh: confirmation of human ELG1-dependent DNA repair inhibitors; HEK293T ELG1-luciferase levels, luminescence; cells co-treated with 5-fluorouridine; Potency, µM (doses to about 46.1 µM), inactives show at the top dose activity change, negative = inhibition, most hits filed as inhibitors; 670 compounds, 68% hits; shares compounds with ELG1 repair inh; note: % is set by controls: 0 for no effect and ±100 for the full control effect; nearly all actives have a fitted effect of over 55% in size
ELG1-Luc MMS: inhibits ELG1-dependent repair under MMS stimulation in HEK293T cells. shares compounds with ELG1 repair inh. HEK293T luciferase-tagged ELG1 level, MMS stimulated. Potency, µM (top dose mostly 46.1 µM), for the others: at the highest dose activity change, negative = inhibition, hits mostly inhibitors. 670 compounds, 53% hits. AID 624249; note: % is set by controls: 0 for no effect and ±100 for the full control effect; nearly all actives have a fitted effect of over 60% in size
ELG1 5FU viab: confirmation of ELG1 repair inhibitors: viability with 5FU. 670 tested, under 10 active. Potency, µM (doses to about 46.1 µM), inactives show at the highest dose activity change, negative = viability loss, hits mostly cytotoxic. cell viability with 5-FU, ELG1-dependent repair. shares compounds with ELG1 repair inh;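 note: ELG1-luc HEK293T cells cotreated with 5-fluorouridine at 10 µM final; viability measured 16 h after compound addition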
ELG1 MMS cell: confirmation of ELG1 repair inhibitors: viability with MMS | shares compounds with ELG1 repair inh | Cell viability with MMS, ELG1-dependent DNA repair | Potency, µM (series often up to 46.1 µM), without a hit: top-dose activity change, negative = viability loss, usual class: cytotoxic | 670 compounds, 33% hits;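 note: ELG1-luc HEK293T cells co-treated with 10 µM MMS; viability read 16 h after compound addition; % is set by controls: 0 for no effect and ±100 for the full control effect; nearly all actives have a fitted effect of over 60% in size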
Cell viab unstim: affects unstimulated cell viability, ELG1 hit counter-screen | cell viability counter-screen, unstimulated, luminescence | shares compounds with ELG1 repair inh | Potency, µM (doses to about 45.9 µM), inactives show top-dose activity change, negative = loss of viability, hits mostly cytotoxic | AID 624252 | 900 compounds, 8% hits;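 note: compound exposure lasted 16 hours before reading; % is set by controls: 0 for no effect and ±100 for the full control effect; nearly all actives have a fitted effect of over 55% in size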
FLuc enzyme: inhibits purified firefly luciferase, counter-screen for ELG1 hits | shares compounds with ELG1 repair inh | purified firefly luciferase, luminescence counter-screen | Potency, µM (highest dose often 57.5 µM), without a hit: at the top dose activity, negative = inhibition, actives largely listed as inhibitors | 350 compounds, 10% hits | AID 624253; note: % is set by controls: 0 for no effect and ±100 for the full control effect
Starred values were filed as active, the others as inactive; ? = inconclusive; / = no result shown. Calls come from the whole dose curve; as a rule, active = well fitted curve in the direction sought with a large enough effect; inconclusive = small, poorly fitted or top-dose-only effect, or another doubt; inactive = no such curve, though single readings can be large; an effect the other way counts as inactive or inconclusive. Potency is the fitted concentration of half-maximal effect.

SMILES	ELG1 genotox	FLuc modulator	Rab9 promoter act	SMN2 splice up	NPC1 prom act	ELG1 repair inh	ELG1-Luc inh	ELG1-Luc MMS	ELG1 5FU viab	ELG1 MMS cell	Cell viab unstim	others
O=C(O)CC1(c2ccc(F)cc2)C2CC3CC(C2)CC1C3 (stereo not given)	-2%	-2%	-1%	/	-2%	0%	/	/	/	/	/
CC(=O)Nc1ccc(NC(=O)C(C)OC(=O)/C=C/c2cn(-c3ccccc3)nc2-c2cccnc2)cc1 (stereo not given)	-7%	-1%	-9%	-29%	-4%	1.6µM*	0.79µM*	25µM*	?	25µM*	?
Cc1ccc(-c2nnc(SCC(=O)Nc3ccccc3F)o2)cc1	0.16µM*	?	?	-65%	?	?	/	/	/	/	?	ELG1 FLuc counter=8.9µM*;FLuc enzyme=18µM*
COc1ccc(CNC(=O)C(c2ccco2)N(Cc2cccs2)C(=O)Cc2cccs2)cc1 (stereo not given)	-20%	4%	-11%	3%	2%	15µM*	16µM*	16µM*	6%	-4%	-14%	ELG1 FLuc counter=-17%;FLuc enzyme=-4%
O=C1NC[C@H](c2ccccc2)OC(=O)[C@@H](Cc2ccc(F)cc2)C/C=C\C[C@H]1CC(=O)N(CCO)Cc1ccccc1	-6%	/	/	/	/	2.6µM*	7.9µM*	13µM*	?	?	?
COc1ccccc1C(=O)NC(CCSC)C(=O)NCc1ccncc1 (stereo not given)	-3%	7%	-1%	/	-2%	11%	/	/	/	/	/
CN(Cc1ccccc1)S(=O)(=O)c1ccccc1[N+](=O)[O-]	-1%	0%	-2%	/	2%	13%	/	/	/	/	/
CC(=O)Nc1ccc(NC(=O)COc2cc(C)cc3oc(=O)cc(C)c23)cc1	4%	0%	-1%	/	-3%	-2%	/	/	/	/	/
O=C(NCC1CCCO1)c1ccccc1-c1nc(-c2ccc(F)cc2)no1 (stereo not given)	-5%	?	-1%	-42%	1%	?	/	/	/	/	/
Cc1ccc(Nc2nc(-c3ccncc3)nc3ccccc23)cc1	6%	1%	-6%	/	-1%	2.6µM*	4µM*	18%	-2%	-14%	-18%	ELG1 FLuc counter=42%;FLuc enzyme=-10%
CC(C)(C)NC(=O)C1CCN(c2nc3ccccc3nc2C(F)(F)F)CC1	/	-7%	/	/	/	/	/	/	/	/	/
CCN1C(=O)c2ccc(-c3nc4ccccc4c(=O)o3)cc2C1=O	2%	-11%	5%	/	-2%	3%	/	/	/	/	/
CCOc1ccc(NC(=O)c2ccc(F)c(S(=O)(=O)N(Cc3ccc(C(=O)OC)cc3)Cc3ccc(OC)c(OC)c3)c2)cc1	/	4%	/	/	/	/	/	/	/	/	/
O=C(/C=C\c1cn(-c2ccccc2)nc1-c1ccc2c(c1)OCCO2)N1CCOCC1	-13%	-17%	-3%	-15%	-3%	3.3µM*	1.6µM*	?	?	?	-8%
Cc1cccc(N2CCN(S(=O)(=O)c3cn(C)c(C)n3)CC2)c1C	/	-7%	/	/	/	/	/	/	/	/	/
O=C(CCc1nnc2ccc(NCc3ccco3)nn12)Nc1cccc(F)c1	7%	1%	-4%	/	-2%	?	/	/	/	/	/
O=C1NC(=O)c2cc(Br)cc3cccc1c23	1%	4%	3%	9%	-4%	0%	/	/	/	/	/
COc1cc(CC2COC(=O)C2(O)Cc2ccc(O)c(OC)c2)ccc1O (stereo not given)	-8%	-1%	-24%	/	-23%	1.5µM*	?	3.5µM*	-2%	2.8µM*	?
CCC(C)NC(=O)C1CCCN(c2nc(C)cc(OC)n2)C1 (stereo not given)	-1%	0%	-5%	2%	1%	9%	/	/	/	/	/
COc1ccc(-c2nc3ccc(C(=O)NCC(OC)OC)cc3nc2-c2ccc(OC)c(OC)c2)cc1OC	1%	0%	4%	/	-3%	1µM*	0.71µM*	8%	?	?	2%
COC(=O)[C@@H]1C2CC3c4[nH]c5cc(OC)ccc5c4CCN3CC2C[C@H](OC(=O)c2cc(OC)c(OC)c(OC)c2)C1OC (stereo not given in full)	/	/	/	-3%	/	/	/	/	/	/	/
Cc1ccc2c(c1)nnn2C1CCN(S(=O)(=O)c2ccc(C(=O)NC3CCCC3)cc2)CC1	-8%	5%	-10%	5%	-2%	4.5µM*	3.1µM*	?	?	?	?
CC(=O)N1CCN(CC(=O)Nc2ccccc2C(=O)Nc2ccccc2)CC1	2%	/	/	/	/	?	3.5µM*	43%	?	-2%	-1%
Clc1cccc(-c2nc3nc4ccccc4nc3n2Cc2ccccc2)c1	0%	-5%	-8%	-12%	-2%	?	/	/	/	/	/
